{"source": "PubChem BioAssay (NCI)", "note": "Compounds without any hit were thinned out: in the full panel of roughly 83,000, 20% have a hit.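 Plates (96-well) were seeded with cells, treated with compound at one concentration, and incubated for 48 hours before percent growth was determined.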 Unmarked numbers belong to inactive results. Activity calls are given as the source filed them. The calls were made as follows: active = growth percent below 10; inactive = the rest."}
{"system": "HL-60(TB) leukemia", "test": "NCI-60 one-dose screen, 48 h (100 = growth as untreated, 0 = no growth, -100 = all killed)", "conditions": "10 µM unless noted"}
{"molecule": "O=C1OCC2=C1C(c1cccc(F)c1)c1cc3c(cc1N2CCO)CCC3", "note": "(centres undefined)", "growth": "-29.8% (active)"}
{"molecule": "C=CCC(CCCC)(C(=O)OCC)C(=O)OCC", "growth": "80.6%"}
{"molecule": "CC(C)c1cc(C(=O)O)c(O)c(C(C)C)c1.CC(C)c1cc(C(=O)O)c(O)c(C(C)C)c1.[Mn]", "growth": "94.2%"}
{"molecule": "COc1cc(/C=C/C(=O)/C=C/c2cc(OC)c3c(c2OC)OCO3)c(OC)c2c1OCO2", "growth": "27.2%"}
{"molecule": "CC(=O)Nc1ccc(S(=O)(=O)NC2CCCCC2)cc1", "growth": "96%"}
{"molecule": "CC(=O)Nc1cccc(-c2ccc3c(c2)NC(=O)/C3=C\\c2ccc[nH]2)c1", "growth": "20.2%"}
{"molecule": "C#CCOc1cccc(-c2ncnc3cc(NC(=O)C=C)ccc23)c1", "growth": "16.9%"}
{"molecule": "C=CCNC(=S)NN", "growth": "119%"}
{"molecule": "Nc1ncnc2c1N=C(c1ccc(Br)cc1)CC(c1cccc(Nc3ccnc4cc(C(F)(F)F)ccc34)c1)N2", "note": "(centres undefined)", "growth": "38.1%"}
{"molecule": "O=C(NCCNC(=O)Oc1cccc2ccccc12)Oc1cccc2ccccc12", "growth": "79.7%"}
{"molecule": "CCN(CC)CCN1C(=O)c2c(c(C)c3c(oc4ccc(OC)cc43)c2C)C1=O", "growth": "93.3%"}
{"molecule": "O=Cc1[nH]c(Sc2ccccc2)c2ccccc12", "growth": "12.1%"}
{"molecule": "CC1Cc2c(Cl)ncnc2N(C)c2ccc(O)cc21", "note": "(centres undefined)", "growth": "91.4%"}
{"molecule": "COc1ccc(-c2csc(NC(=O)CSc3nc(C)c(-c4ccccc4)n3Nc3ccccc3)n2)cc1", "growth": "50.3%"}
{"molecule": "CCc1ccc2c(c1)N(CCO)C1=C(C(=O)OC1)C2c1cccc(Br)c1", "note": "(centres undefined)", "growth": "-9.76% (active)"}
{"molecule": "CCN(CCNc1ccc(C)c2sc3cc(Cl)ccc3c(=O)c12)CC(C)(C)O", "growth": "81.4%"}
{"molecule": "C=C1C(=O)O[C@H]2[C@H]1CC/C(COC(=O)NCc1c[nH]c3ccc(Br)cc13)=C\\CC[C@@]1(C)O[C@@H]21", "growth": "-26.9% (active)"}
{"molecule": "CCNC(=O)Oc1ccc(/C(=C(\\C)c2ccccc2)c2ccc(OCCN3CCCCC3)cc2)cc1", "growth": "45.5%"}
{"molecule": "COc1cc(/C(=C2/O[C@@H]([C@H]3COC(C)(C)O3)[C@H]3OC(C)(C)O[C@@H]23)c2ccc3c(c2)OCO3)cc(OC)c1OC", "growth": "86.1%"}
{"molecule": "COc1ccc(Cn2cc3c(c2-c2ccccc2)CCc2cnoc2-3)cc1N", "growth": "-19.8% (active)"}
{"molecule": "COc1ccc(OC)c(C(=O)Nc2cccc(-c3cc(=O)c4ccccc4o3)c2)c1", "growth": "89.4%"}
{"molecule": "N=c1c(S(=O)(=O)c2ccccc2)cc2c(=O)n3ccccc3nc2n1C1CCCC1", "growth": "104%"}
{"molecule": "N#Cc1c(NC(=O)c2cccs2)[n+]([O-])c2ccc(F)cc2[n+]1[O-]", "growth": "91.6%"}
{"molecule": "CC(=O)Nc1ccc(OC(=O)c2ccccc2O)cc1", "growth": "102%"}
{"molecule": "CCCOCc1cn[nH]n1", "growth": "105%"}
{"molecule": "CC1(C)N=C(N)N=C(N)N1c1cccc(CCCCOc2ccccc2)c1", "growth": "13.6%"}
{"molecule": "COc1cc(C(=O)Nc2cc(O)c(CC=C(C)C)c(O)c2)cc2c1O[C@]1(C)CC[C@@H](O)C(C)(C)[C@H]1C2", "growth": "5.12% (active)"}
{"molecule": "Cc1ccccc1C[P+](c1ccccc1)(c1ccccc1)c1ccccc1", "growth": "1.16% (active)"}
{"molecule": "CCOC(=O)Oc1c(OC)cc(C(=O)O[C@@H]2C[C@@H]3CN4CCc5c([nH]c6cc(OC)ccc56)[C@H]4C[C@@H]3[C@H](C(=O)OC)[C@H]2OC)cc1OC", "growth": "-27.7% (active)"}
{"molecule": "c1ccc(-c2nc3nonc3nc2-c2ccccc2)cc1", "growth": "85.3%"}
{"molecule": "COc1ccc(-c2[nH][nH]c(=O)c2-c2nc3ccccc3s2)cc1", "growth": "99.5%"}
{"molecule": "Cc1ccc(-c2csc(NC(=O)c3ccccc3CN3C(=O)c4ccccc4C3=O)n2)cc1", "growth": "95.3%"}
{"molecule": "CNC(=O)c1cc(Oc2ccc(NC(=O)Nc3ccc(Cl)c(OC(F)(F)F)c3)c(F)c2)ccn1", "growth": "28.9%"}
{"molecule": "O=[N+]([O-])c1c(O)c(Cl)cc(Cl)c1Cl", "growth": "92.1%"}
{"molecule": "O=C(NCCCN1CCC(N2CCCCC2)CC1)C1=Cc2cc(Br)ccc2OC1", "growth": "36.3%"}
{"molecule": "CC(C)=CCCC(C)c1ccc(C)c2c1OCN(CC1CCNCC1)C2", "note": "(centres undefined)", "growth": "13.8%"}
{"molecule": "c1ccc(-c2c(-c3ccccc3)[n+](Cc3ccc4ccccc4c3)c(-c3ccc(-c4nc5ccccc5s4)cc3)n2Cc2ccc3ccccc3c2)cc1", "growth": "-57.2% (active)"}
{"molecule": "CCN1CCN(c2nc(C)cc(N(CCCNc3ccnc4cc(Cl)ccc34)Cc3ccco3)n2)CC1", "growth": "37.5%"}
{"molecule": "Cc1cc(Cl)ccc1NC(=O)/C(Cl)=C1/Sc2ccccc2NC1=O", "growth": "93.1%"}
